From the supplement of paper PMC8728848
The entries come from a sample that favours the strongest signals as a whole.

Experiments:
Assay in all cases: glycan array binding signal (z-score within array); higher = stronger binding
Settings in all cases: glycan notation: IUPAC condensed, linker removed; mutation: D21K
[1] = target: Fuc(a1-2)Gal(b1-3)GalNAc(a1-3)[Fuc(a1-2)]Gal(b1-4)GlcNAc
How it was run: (§1)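 The Consortium for Functional Glycomics database supplied 3228 glycan arrays, of which those lacking an available protein sequence were dropped. The binding signal, a within-array Z-score, was averaged across arrays of the same protein sequence and across linkers. Negative scores can be read as non-binding.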

[2] = target: Fuc(a1-2)Gal(b1-4)[Fuc(a1-3)]GlcNAc
How it was run: as §1

[3] = target: Fuc(a1-2)[Gal(a1-3)]Gal(b1-4)GlcNAc
How it was run: as §1

[4] = target: Fuc(a1-2)[Gal(a1-3)]Gal(b1-4)GlcNAc(b1-3)GalNAc
How it was run: as §1

[5] = target: Fuc(a1-2)[Gal(a1-3)]Gal(b1-4)GlcNAc(b1-3)[Fuc(a1-2)[Gal(a1-3)]Gal(b1-4)GlcNAc(b1-6)]GalNAc
How it was run: as §1

[6] = target: Fuc(a1-2)[Gal(a1-3)]Gal(b1-4)GlcNAc(b1-6)GalNAc
How it was run: as §1

[7] = target: Fuc(a1-2)[Gal(a1-3)]Gal(b1-4)[Fuc(a1-3)]GlcNAc
How it was run: as §1

[8] = target: Fuc(a1-2)[GalNAc(a1-3)]Gal(b1-4)GlcNAc(b1-2)Man(a1-3)[Fuc(a1-2)[GalNAc(a1-3)]Gal(b1-4)GlcNAc(b1-2)Man(a1-6)]Man(b1-4)GlcNAc(b1-4)GlcNAc
How it was run: as §1

[9] = target: Fuc(a1-2)[GalNAc(a1-3)]Gal(b1-4)GlcNAc(b1-3)[Fuc(a1-2)[GalNAc(a1-3)]Gal(b1-4)GlcNAc(b1-6)]GalNAc
How it was run: as §1

[10] = target: Gal(a1-3)Gal(b1-4)GlcNAc(b1-2)Man
How it was run: as §1

Gal(a1-4)GlcNAc = target: Gal(a1-4)GlcNAc
How it was run: as §1

Gal(a1-6)Glc = target: Gal(a1-6)Glc
How it was run: as §1

[11] = target: Gal(b1-3)GalNAc(b1-3)Gal(a1-4)Gal(b1-4)Glc
How it was run: as §1

[12] = target: Gal(b1-3)GalNAc(b1-4)[Neu5Ac(a2-3)]Gal(b1-4)Glc
How it was run: as §1

[13] = target: Gal(b1-3)GlcNAc(b1-2)Man(a1-3)[GlcNAc(b1-4)][Gal(b1-3)GlcNAc(b1-2)Man(a1-6)]Man(b1-4)GlcNAc(b1-4)GlcNAc
How it was run: as §1

[14] = target: Gal(b1-3)GlcNAc(b1-3)Gal(b1-4)Glc
How it was run: as §1

[15] = target: Gal(b1-3)GlcNAc(b1-3)Gal(b1-4)GlcNAc(b1-3)Gal(b1-4)GlcNAc(b1-2)[Gal(b1-3)GlcNAc(b1-3)Gal(b1-4)GlcNAc(b1-3)Gal(b1-4)GlcNAc(b1-6)]Man(a1-6)[Gal(b1-3)GlcNAc(b1-3)Gal(b1-4)GlcNAc(b1-3)Gal(b1-4)GlcNAc(b1-2)Man(a1-3)]Man(b1-4)GlcNAc(b1-4)[Fuc(a1-6)]GlcNAc
How it was run: as §1

Gal(b1-3)GlcNAc6S = target: Gal(b1-3)GlcNAc6S
How it was run: as §1

[16] = target: Gal(b1-3)[Fuc(a1-4)]GlcNAc(b1-2)Man(a1-3)[Gal(b1-3)[Fuc(a1-4)]GlcNAc(b1-2)Man(a1-6)]Man(b1-4)GlcNAc(b1-4)[Fuc(a1-6)]GlcNAc
How it was run: as §1

[17] = target: Gal(b1-3)[GlcNAc(b1-6)]GalNAc
How it was run: as §1

[18] = target: Gal(b1-4)GlcNAc(b1-3)Gal(b1-4)GlcNAc(b1-2)Man(a1-3)[Gal(b1-4)GlcNAc(b1-3)Gal(b1-4)GlcNAc(b1-2)Man(a1-6)]Man(b1-4)GlcNAc(b1-4)[Fuc(a1-6)]GlcNAc
How it was run: as §1

[19] = target: Gal(b1-4)GlcNAc(b1-3)Gal(b1-4)GlcNAc(b1-3)Gal(b1-4)GlcNAc(b1-3)Gal(b1-4)GlcNAc(b1-2)[Gal(b1-4)GlcNAc(b1-3)Gal(b1-4)GlcNAc(b1-3)Gal(b1-4)GlcNAc(b1-3)Gal(b1-4)GlcNAc(b1-6)]Man(a1-6)[Gal(b1-4)GlcNAc(b1-3)Gal(b1-4)GlcNAc(b1-3)Gal(b1-4)GlcNAc(b1-3)Gal(b1-4)GlcNAc(b1-2)Man(a1-3)]Man(b1-4)GlcNAc(b1-4)[Fuc(a1-6)]GlcNAc
How it was run: as §1

[20] = target: Gal(b1-4)GlcNAc(b1-3)Gal(b1-4)GlcNAc(b1-3)GalNAc
How it was run: as §1

[21] = target: Gal(b1-4)GlcNAc(b1-3)Gal(b1-4)GlcNAc(b1-6)[Gal(b1-3)]GalNAc
How it was run: as §1

[22] = target: Gal(b1-4)GlcNAc(b1-3)Gal(b1-4)[Fuc(a1-3)]GlcNAc(b1-3)Gal(b1-4)[Fuc(a1-3)]GlcNAc
How it was run: as §1

Gal3S6S(b1-4)GlcNAc = target: Gal3S6S(b1-4)GlcNAc
How it was run: as §1

Gal6S(b1-3)GlcNAc6S = target: Gal6S(b1-3)GlcNAc6S
How it was run: as §1

B1: C7A (Sus scrofa) (peptide)
chain: KILRGVCKKIMRTFLRRISKKILTGKK
glycan array binding signal (z-score) [1]: -0.784
glycan array binding signal (z-score) [2]: -1.12
glycan array binding signal (z-score) [3]: 0.504
glycan array binding signal (z-score) [4]: -1.37
glycan array binding signal (z-score) [5]: -0.287
glycan array binding signal (z-score) [6]: 0.121
glycan array binding signal (z-score) [7]: 1.3
glycan array binding signal (z-score) [8]: -0.971
glycan array binding signal (z-score) [9]: 0.698
glycan array binding signal (z-score) [10]: -0.255
glycan array binding signal (z-score) (Gal(a1-4)GlcNAc): -1.02
glycan array binding signal (z-score) (Gal(a1-6)Glc): -1.76
glycan array binding signal (z-score) [11]: 2.25
glycan array binding signal (z-score) [12]: 0.649
glycan array binding signal (z-score) [13]: 0.213
glycan array binding signal (z-score) [14]: -0.894
glycan array binding signal (z-score) [15]: 0.352
glycan array binding signal (z-score) (Gal(b1-3)GlcNAc6S): 1.73
glycan array binding signal (z-score) [16]: -1.63
glycan array binding signal (z-score) [17]: -0.867
glycan array binding signal (z-score) [18]: 3.05
glycan array binding signal (z-score) [19]: -0.172
glycan array binding signal (z-score) [20]: 2.33
glycan array binding signal (z-score) [21]: 2.48
glycan array binding signal (z-score) [22]: -0.696
glycan array binding signal (z-score) (Gal3S6S(b1-4)GlcNAc): 2.5
glycan array binding signal (z-score) (Gal6S(b1-3)GlcNAc6S): 2.66
